The record followed here is ChEMBL document CHEMBL2218924, “A broad activity screen in support of a chemogenomic map for kinase signalling research and drug discovery” (Biochem J, 2013).

Test [1] addresses T1, Casein kinase II (Homo sapiens) (UniProt P67870+P68400+P19784). To be noted: at 1 µM.
Test [2] concerns the target T1, Casein kinase II (Homo sapiens). To be noted: at 10 µM.
Test [3] deals with Casein kinase II subunit alpha' (Homo sapiens) (UniProt P19784). To be noted: at 1 µM.
Test [4] has the same target. To be noted: at 10 µM.
The target of test [5] is Dual specificity protein kinase CLK2 (Homo sapiens) (UniProt P49760). To be noted: at 1 µM.
Sequence of Dual specificity protein kinase CLK2 (Homo sapiens) (P49760 whole entry, looked up): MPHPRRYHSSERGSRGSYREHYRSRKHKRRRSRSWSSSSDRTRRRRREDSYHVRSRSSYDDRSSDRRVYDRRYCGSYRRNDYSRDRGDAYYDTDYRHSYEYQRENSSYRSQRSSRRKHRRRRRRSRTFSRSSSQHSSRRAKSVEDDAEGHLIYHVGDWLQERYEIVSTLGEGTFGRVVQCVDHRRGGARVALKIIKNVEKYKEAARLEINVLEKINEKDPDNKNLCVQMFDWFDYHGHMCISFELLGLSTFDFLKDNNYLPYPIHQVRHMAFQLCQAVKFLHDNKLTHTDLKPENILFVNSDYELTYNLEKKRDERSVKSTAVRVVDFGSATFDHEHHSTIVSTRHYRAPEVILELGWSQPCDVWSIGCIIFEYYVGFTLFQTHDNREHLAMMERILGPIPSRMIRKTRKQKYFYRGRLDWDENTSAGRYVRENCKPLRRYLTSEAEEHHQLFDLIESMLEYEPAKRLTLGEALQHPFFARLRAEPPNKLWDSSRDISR
For test [6] the target is unchanged. To be noted: at 10 µM.
Test [7] deals with Dual specificity protein kinase CLK3 (Homo sapiens) (UniProt P49761). To be noted: at 1 µM.
Sequence of Dual specificity protein kinase CLK3 (Homo sapiens) (P49761 whole entry, looked up): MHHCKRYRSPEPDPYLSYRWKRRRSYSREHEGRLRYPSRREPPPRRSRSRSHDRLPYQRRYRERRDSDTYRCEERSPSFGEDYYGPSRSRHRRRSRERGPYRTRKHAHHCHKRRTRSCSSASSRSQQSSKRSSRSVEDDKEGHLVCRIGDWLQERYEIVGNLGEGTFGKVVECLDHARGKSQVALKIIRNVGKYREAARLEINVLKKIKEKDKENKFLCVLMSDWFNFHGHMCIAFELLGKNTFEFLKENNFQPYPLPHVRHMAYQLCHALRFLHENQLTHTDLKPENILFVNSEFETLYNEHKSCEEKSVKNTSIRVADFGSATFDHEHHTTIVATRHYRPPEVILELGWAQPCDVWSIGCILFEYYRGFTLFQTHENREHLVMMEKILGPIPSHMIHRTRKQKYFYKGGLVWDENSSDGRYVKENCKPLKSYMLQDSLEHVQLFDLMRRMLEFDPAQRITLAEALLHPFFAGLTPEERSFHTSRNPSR
The target in test [8] is Tyrosine-protein kinase CSK (Homo sapiens) (UniProt P41240). To be noted: at 1 µM.
Sequence of Tyrosine-protein kinase CSK (Homo sapiens) (P41240 2-450 limits assumed): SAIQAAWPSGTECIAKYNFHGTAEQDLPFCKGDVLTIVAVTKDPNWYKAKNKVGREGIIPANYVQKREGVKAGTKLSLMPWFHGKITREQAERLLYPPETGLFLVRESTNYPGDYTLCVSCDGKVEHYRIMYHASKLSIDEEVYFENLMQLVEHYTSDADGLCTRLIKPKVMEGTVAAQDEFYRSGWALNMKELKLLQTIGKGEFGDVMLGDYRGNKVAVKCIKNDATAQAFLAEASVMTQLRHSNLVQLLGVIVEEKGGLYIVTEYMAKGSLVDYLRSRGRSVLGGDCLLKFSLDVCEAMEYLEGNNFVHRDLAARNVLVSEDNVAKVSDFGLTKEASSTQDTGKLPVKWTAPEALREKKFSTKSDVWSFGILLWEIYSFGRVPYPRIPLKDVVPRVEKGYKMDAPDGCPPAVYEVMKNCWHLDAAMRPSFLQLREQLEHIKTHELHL
The target is the same in test [9]. To be noted: at 10 µM.
In test [10] the target is Calcium/calmodulin-dependent protein kinase type 1 (Homo sapiens) (UniProt Q14012). To be noted: at 1 µM.
Sequence of Calcium/calmodulin-dependent protein kinase type 1 (Homo sapiens) (Q14012 whole entry, looked up): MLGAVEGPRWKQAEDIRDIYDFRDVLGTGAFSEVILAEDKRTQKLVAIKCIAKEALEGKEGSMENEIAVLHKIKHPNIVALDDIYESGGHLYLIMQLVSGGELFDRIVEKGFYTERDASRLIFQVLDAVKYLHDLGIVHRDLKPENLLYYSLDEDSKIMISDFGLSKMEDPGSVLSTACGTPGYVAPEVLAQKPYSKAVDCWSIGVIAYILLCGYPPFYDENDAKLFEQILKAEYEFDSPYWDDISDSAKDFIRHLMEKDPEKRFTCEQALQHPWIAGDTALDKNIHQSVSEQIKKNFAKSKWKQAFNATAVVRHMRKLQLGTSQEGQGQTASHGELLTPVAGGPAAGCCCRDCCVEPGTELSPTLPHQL
Test [11] has the same target. To be noted: at 10 µM.
For test [12], the target named is Calcium/calmodulin-dependent protein kinase type II subunit beta (Homo sapiens) (UniProt Q13554). To be noted: at 1 µM.
Sequence of Calcium/calmodulin-dependent protein kinase type II subunit beta (Homo sapiens) (Q13554 whole entry): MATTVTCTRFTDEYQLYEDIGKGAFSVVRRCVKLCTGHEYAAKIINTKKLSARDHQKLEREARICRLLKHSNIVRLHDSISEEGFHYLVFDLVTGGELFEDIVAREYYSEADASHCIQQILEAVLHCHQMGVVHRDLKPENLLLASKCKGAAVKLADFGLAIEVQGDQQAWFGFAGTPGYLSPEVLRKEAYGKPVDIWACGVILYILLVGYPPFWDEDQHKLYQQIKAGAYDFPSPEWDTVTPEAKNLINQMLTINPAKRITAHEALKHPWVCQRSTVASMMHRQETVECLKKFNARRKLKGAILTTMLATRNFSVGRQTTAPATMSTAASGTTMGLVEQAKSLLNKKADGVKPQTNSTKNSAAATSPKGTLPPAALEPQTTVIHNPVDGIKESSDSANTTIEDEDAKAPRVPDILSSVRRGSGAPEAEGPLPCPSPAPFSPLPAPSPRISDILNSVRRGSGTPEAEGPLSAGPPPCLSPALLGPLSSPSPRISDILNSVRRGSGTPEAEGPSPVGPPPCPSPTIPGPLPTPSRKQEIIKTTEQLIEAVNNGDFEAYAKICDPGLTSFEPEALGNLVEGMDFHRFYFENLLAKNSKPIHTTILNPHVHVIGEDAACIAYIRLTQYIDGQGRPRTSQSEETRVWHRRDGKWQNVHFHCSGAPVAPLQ
The target is the same in test [13]. To be noted: at 10 µM.
Test [14] concerns the target Calcium/calmodulin-dependent protein kinase type II subunit gamma (Homo sapiens) (UniProt Q13555). To be noted: at 1 µM.
For test [15] the target is unchanged. To be noted: at 10 µM.
Test [16] has as its target Calcium/calmodulin-dependent protein kinase type II subunit delta (Homo sapiens) (UniProt Q13557). To be noted: at 1 µM.
Test [17] shares this target. To be noted: at 10 µM.
The target in test [18] is T2, Calcium/calmodulin-dependent protein kinase type IV (Homo sapiens) (UniProt Q16566).
T2 sequence (whole entry): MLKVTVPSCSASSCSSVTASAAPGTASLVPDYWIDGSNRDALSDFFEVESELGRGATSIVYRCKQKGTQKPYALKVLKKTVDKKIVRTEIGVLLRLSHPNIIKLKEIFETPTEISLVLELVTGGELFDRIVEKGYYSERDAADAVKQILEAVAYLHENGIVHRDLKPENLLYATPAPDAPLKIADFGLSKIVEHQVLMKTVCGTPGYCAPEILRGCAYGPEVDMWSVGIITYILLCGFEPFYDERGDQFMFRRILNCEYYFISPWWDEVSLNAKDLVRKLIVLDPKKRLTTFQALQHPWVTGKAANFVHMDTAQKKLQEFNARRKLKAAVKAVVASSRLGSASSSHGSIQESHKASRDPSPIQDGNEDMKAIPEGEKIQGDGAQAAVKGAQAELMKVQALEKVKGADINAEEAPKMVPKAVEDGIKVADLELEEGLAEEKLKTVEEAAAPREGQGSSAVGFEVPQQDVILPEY
To be noted: at 1 µM.

Test [19] addresses T2, Calcium/calmodulin-dependent protein kinase type IV (Homo sapiens). To be noted: at 10 µM.
The target in test [20] is Dual specificity protein kinase CLK3 (Homo sapiens) (UniProt P49761). To be noted: at 10 µM.

Sequence of Calcium/calmodulin-dependent protein kinase type II subunit gamma (Homo sapiens) (Q13555 whole entry): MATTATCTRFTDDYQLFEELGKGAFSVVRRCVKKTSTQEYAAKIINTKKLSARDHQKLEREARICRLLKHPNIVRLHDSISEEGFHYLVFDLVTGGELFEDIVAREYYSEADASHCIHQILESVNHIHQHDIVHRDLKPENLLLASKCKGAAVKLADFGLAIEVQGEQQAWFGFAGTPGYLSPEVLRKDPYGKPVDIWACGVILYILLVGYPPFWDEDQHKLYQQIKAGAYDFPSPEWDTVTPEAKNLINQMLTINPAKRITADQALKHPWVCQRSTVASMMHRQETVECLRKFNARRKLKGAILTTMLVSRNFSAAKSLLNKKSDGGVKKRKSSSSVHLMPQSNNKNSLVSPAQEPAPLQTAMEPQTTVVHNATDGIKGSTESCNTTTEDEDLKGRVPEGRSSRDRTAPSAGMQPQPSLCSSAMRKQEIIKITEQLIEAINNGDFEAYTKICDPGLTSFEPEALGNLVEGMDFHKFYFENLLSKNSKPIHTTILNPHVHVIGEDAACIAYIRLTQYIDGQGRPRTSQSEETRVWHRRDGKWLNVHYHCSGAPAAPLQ
Sequence of Calcium/calmodulin-dependent protein kinase type II subunit delta (Homo sapiens) (Q13557 whole entry): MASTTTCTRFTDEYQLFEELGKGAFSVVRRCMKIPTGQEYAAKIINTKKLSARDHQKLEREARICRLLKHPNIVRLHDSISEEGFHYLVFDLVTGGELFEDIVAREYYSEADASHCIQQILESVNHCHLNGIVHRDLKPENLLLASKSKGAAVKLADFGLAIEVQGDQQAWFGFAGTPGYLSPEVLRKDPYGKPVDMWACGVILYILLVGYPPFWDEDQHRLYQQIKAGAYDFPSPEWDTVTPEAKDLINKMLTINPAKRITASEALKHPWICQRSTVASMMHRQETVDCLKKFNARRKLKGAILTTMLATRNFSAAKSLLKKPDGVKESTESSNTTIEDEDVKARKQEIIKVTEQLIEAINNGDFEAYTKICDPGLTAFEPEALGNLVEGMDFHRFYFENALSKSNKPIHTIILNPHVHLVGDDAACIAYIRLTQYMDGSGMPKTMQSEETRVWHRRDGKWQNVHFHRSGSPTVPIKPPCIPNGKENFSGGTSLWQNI
Sequence of Casein kinase II subunit alpha' (Homo sapiens) (P19784 whole entry, looked up): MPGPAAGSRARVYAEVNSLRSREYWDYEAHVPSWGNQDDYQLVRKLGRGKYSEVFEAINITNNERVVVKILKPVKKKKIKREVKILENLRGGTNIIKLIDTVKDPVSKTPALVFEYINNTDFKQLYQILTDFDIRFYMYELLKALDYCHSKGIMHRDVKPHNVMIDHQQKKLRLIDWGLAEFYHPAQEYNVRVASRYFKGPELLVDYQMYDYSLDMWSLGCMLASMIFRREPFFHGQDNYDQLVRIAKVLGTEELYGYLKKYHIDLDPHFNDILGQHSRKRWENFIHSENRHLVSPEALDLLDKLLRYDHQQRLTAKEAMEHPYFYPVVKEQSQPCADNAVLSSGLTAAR
T1 sequence (P19784 whole entry, looked up): as above
T1 sequence (P67870 whole entry, looked up): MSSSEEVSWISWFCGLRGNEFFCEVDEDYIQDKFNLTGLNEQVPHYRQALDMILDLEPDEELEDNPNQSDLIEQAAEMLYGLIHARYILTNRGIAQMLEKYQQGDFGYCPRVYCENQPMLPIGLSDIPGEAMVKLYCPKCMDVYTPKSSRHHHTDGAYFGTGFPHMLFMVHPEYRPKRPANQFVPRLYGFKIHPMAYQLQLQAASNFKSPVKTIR
T1 sequence (P68400 whole entry, looked up): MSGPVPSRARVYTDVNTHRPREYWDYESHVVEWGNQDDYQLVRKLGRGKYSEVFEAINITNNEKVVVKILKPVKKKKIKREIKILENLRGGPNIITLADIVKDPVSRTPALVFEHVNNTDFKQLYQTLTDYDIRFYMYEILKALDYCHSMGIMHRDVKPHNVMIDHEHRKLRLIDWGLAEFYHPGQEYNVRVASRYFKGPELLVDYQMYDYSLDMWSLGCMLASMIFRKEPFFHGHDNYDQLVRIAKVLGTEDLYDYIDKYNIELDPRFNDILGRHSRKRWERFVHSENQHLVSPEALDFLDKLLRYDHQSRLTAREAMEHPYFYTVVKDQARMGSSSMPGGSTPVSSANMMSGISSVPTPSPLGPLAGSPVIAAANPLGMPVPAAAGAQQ

With `O=[N+]([O-])/C=C/c1ccc2c(c1)OCO2`, the residual activity (commonly the signal under treatment as a percentage of the control signal) in test [1] stood at 105%; in test [2] it was 126%; in [3], 134%; in [4] it was 102%; in test [5] it was 121%; in test [6], 101%. In addition, the residual activity in test [7] turned out to be 91%; in [8], 112%; in test [9], 100%; in [10], 108%; in test [11] it was 84%; in [12], 90%. Besides, the residual activity in test [13] came out at 84%; in test [14], 107%; in test [15], 100%; in test [16] it was 109%; in [17] it was 97%; in test [18], 132%. Moreover, the residual activity in [19] was found to be 14%.

Regarding `c1cc(-c2cnn3cc(-c4ccc(OCCN5CCCCC5)cc4)cnc23)ccn1`, the residual activity in test [1] stood at 82%; in test [2] it was 27%; in test [3], 26%; in test [4], 1%; in test [5], 26%; in test [6], 3%. Further, the residual activity in test [7] was determined as 62%; in test [20], 23%; in test [8], 100%; in test [9], 64%; in test [11], 61%; in test [12], 48%. The residual activity in test [13] worked out at 8%; in test [14], 39%; in test [15] it was 7%; in test [16], 40%; in test [17], 6%; in [19], 87%.

With `COc1cc2ncnc(Nc3ccc(OCc4ccccc4)cc3)c2cc1OC`, the residual activity in [1] was determined as 92%; in test [2] it was 116%; in test [3], 121%; in test [4] it was 99%; in test [5], 117%; in test [6], 93%. Besides, the residual activity was determined as 82% in test [7]; 87% in test [20]; 84% in [8]; 62% in test [9]; 92% in [10]; 57% in test [11]. Besides, the residual activity was determined as 106% in test [12]; 95% in [13]; 109% in test [14]; 93% in [15]; 100% in test [16]; 83% in [17]. Also, the results for the residual activity in [18] and in test [19] were 92% and 91%, respectively.

Consider `O=C1Nc2ccc3ncsc3c2/C1=C/c1c[nH]cn1`, for which the residual activity is 30% in test [1]; 1% in test [2]; 12% in [3]; -1% in test [4]; 8% in test [5]; 3% in [6]. Besides, the residual activity in test [7] is 38%; in test [20], 3%; in [8], 104%; in test [9], 96%; in test [10], 72%; in [11] it was 22%. Also, the residual activity in [12] was 13%; in test [13] it was 3%; in [14], 21%; in test [15], -1%; in test [16], 18%; in test [17] it was 4%. Moreover, the residual activity in test [18] was 80%; in test [19] it was 24%.

With `CC(C)[C@H](CO)Nc1nc(Nc2cccc(Cl)c2)c2ncn(C(C)C)c2n1`, the residual activity in test [1] was 99%; in [2], 96%; in test [5], 8%; in test [6], 1%; in [7], 55%; in [20], 11%. Besides, the residual activity stood at 65% in test [9]; 93% in [10]; 78% in test [11]; 95% in test [12]; 68% in test [13]; 100% in [14]. Further, the residual activity amounted to 42% in [15], 99% in [16], 46% in [17] and 60% in [19].

Regarding `CC(C)(C)c1cc(C=C(C#N)C#N)cc(Br)c1O`, the residual activity in test [1] worked out at 113%; in [2], 114%; in test [3] it was 121%; in [4], 113%; in test [5] it was 99%; in test [6], 103%. Further, the residual activity in test [7] is 100%; in [20], 108%; in [8], 103%; in test [9] it was 105%; in test [10], 121%; in test [11] it was 105%. Besides, the residual activity stood at 102% in test [14]; 55% in test [15]; 104% in test [16]; 46% in [17]; 115% in test [18]; 83% in test [19].

In the case of `COc1ccc2c(c[n+](C)c3c4cc5c(cc4ccc23)OCO5)c1OC`, the residual activity in [1] was 92%; in test [2] it was 110%; in test [3] it was 126%; in test [5] it was 120%; in test [6], 93%; in test [7] it was 74%. Besides, the residual activity in test [20] is 80%; in test [9], 95%; in [11] it was 86%; in [12] it was 80%; in test [13], 55%; in test [15], 70%. For the same compound, the residual activity amounted to 85% in test [17] and 69% in test [19].

As for `O=C1NC(=O)c2c1c1c3ccccc3n3c1c1c2c2ccccc2n1C1CCC3O1`, the residual activity was 63% in test [3]; 49% in test [4]; 100% in test [5]; 92% in [6]; 95% in [7]; 85% in [20]. Besides, the residual activity in test [10] was 63%; in test [11], 48%; in test [12], 32%; in test [13] it was 32%; in [14], 0%; in test [15] it was 1%. Further, the residual activity in test [16] is -1%; in test [17], 5%; in [18] it was 90%; in test [19] it was 100%.
